Source: the supplement of paper PMC4466140

B1: unnamed (peptide)
chain: STPQTMRQAPKRPDA
B2: unnamed (peptide)
chain: TPTSGPPLLPPRNTM

Biological target: AgAbp1
Assay: SPOT peptide array binding signal intensity (averaged, normalized) (arbitrary units (background-subtracted, floor 0; scale differs between SH3 domains)); higher = stronger binding of the SH3 domain to the peptide
Summary of the method: (§1)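 To measure binding, SH3 domains from four yeast species were fused to GST, expressed in E. coli BL21(DE3) and purified on glutathione Sepharose. Each domain was incubated at 10 μg/ml overnight at 4°C on cellulose membranes with synthetic 15-mer peptides whose cysteines were replaced by serines. Anti-GST antibody, an HRP anti-mouse secondary and luminol were used for detection, and images were quantified with Genespotter. Reported binding signal is normalized, background-subtracted spot intensity averaged over replicates, in arbitrary units that differ between domains.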

Binder | SPOT peptide array binding signal intensity
B1 | ≤ 0
B2 | ≤ 0

Biological target: AgBbc1
Assay: as above
Summary of the method: as §1

Binder | SPOT peptide array binding signal intensity
B1 | 206
B2 | 128

Biological target: AgBem1-D1
Assay: as above
Summary of the method: as §1

Binder | SPOT peptide array binding signal intensity
B1 | 540
B2 | ≤ 0

Biological target: AgBzz1-D1
Assay: as above
Summary of the method: as §1

Binder | SPOT peptide array binding signal intensity
B1 | 10
B2 | 15

Biological target: AgBzz1-D2
Assay: as above
Summary of the method: as §1

Binder | SPOT peptide array binding signal intensity
B1 | 20
B2 | ≤ 0

Biological target: AgCyk3
Assay: as above
Summary of the method: as §1

Binder | SPOT peptide array binding signal intensity
B1 | ≤ 0
B2 | 6

Biological target: AgFus1
Assay: as above
Summary of the method: as §1

Binder | SPOT peptide array binding signal intensity
B1 | 34.5
B2 | ≤ 0

Biological target: AgHof1
Assay: as above
Summary of the method: as §1

Binder | SPOT peptide array binding signal intensity
B1 | 10.5
B2 | 21.2

Biological target: AgHse1
Assay: as above
Summary of the method: as §1

Binder | SPOT peptide array binding signal intensity
B1 | 122
B2 | 65.5

Biological target: AgLsb1
Assay: as above
Summary of the method: as §1

Binder | SPOT peptide array binding signal intensity
B1 | 6.5
B2 | 778

Biological target: AgLsb4
Assay: as above
Summary of the method: as §1

Binder | SPOT peptide array binding signal intensity
B1 | ≤ 0
B2 | 5100

Biological target: AgMyo5
Assay: as above
Summary of the method: as §1

Binder | SPOT peptide array binding signal intensity
B1 | 6
B2 | 124

Biological target: AgNbp2
Assay: as above
Summary of the method: as §1

Binder | SPOT peptide array binding signal intensity
B1 | 1030
B2 | ≤ 0

Biological target: AgRvs167
Assay: as above
Summary of the method: as §1

Binder | SPOT peptide array binding signal intensity
B1 | 0.833
B2 | 801

Biological target: AgSho1
Assay: as above
Summary of the method: as §1

Binder | SPOT peptide array binding signal intensity
B1 | 25
B2 | ≤ 0

Biological target: AgSla1-D1-D2
Assay: as above
Summary of the method: as §1

Binder | SPOT peptide array binding signal intensity
B1 | 4
B2 | ≤ 0

Biological target: AgSla1-D3
Assay: as above
Summary of the method: as §1

Binder | SPOT peptide array binding signal intensity
B1 | 0.5
B2 | 0.5

Biological target: CaAbp1-D1
Assay: as above
Summary of the method: as §1

Binder | SPOT peptide array binding signal intensity
B1 | ≤ 0
B2 | ≤ 0

Biological target: CaAbp1-D2
Assay: as above
Summary of the method: as §1

Binder | SPOT peptide array binding signal intensity
B1 | 13
B2 | ≤ 0

Biological target: CaBbc1
Assay: as above
Summary of the method: as §1

Binder | SPOT peptide array binding signal intensity
B1 | 1170
B2 | 153

Biological target: CaBem1-D1
Assay: as above
Summary of the method: as §1

Binder | SPOT peptide array binding signal intensity
B1 | 174
B2 | 0.5

Biological target: CaBzz1-D1
Assay: as above
Summary of the method: as §1

Binder | SPOT peptide array binding signal intensity
B1 | 532
B2 | 91

Biological target: CaBzz1-D2
Assay: as above
Summary of the method: as §1

Binder | SPOT peptide array binding signal intensity
B1 | 105
B2 | 33.5

Biological target: CaCyk3
Assay: as above
Summary of the method: as §1

Binder | SPOT peptide array binding signal intensity
B1 | 29
B2 | 1

Biological target: CaFus1
Assay: as above
Summary of the method: as §1

Binder | SPOT peptide array binding signal intensity
B1 | 202
B2 | 25

Biological target: CaHof1
Assay: as above
Summary of the method: as §1

Binder | SPOT peptide array binding signal intensity
B1 | ≤ 0
B2 | 4.75

Biological target: CaHse1
Assay: as above
Summary of the method: as §1

Binder | SPOT peptide array binding signal intensity
B1 | 83
B2 | 100

Biological target: CaLsb1
Assay: as above
Summary of the method: as §1

Binder | SPOT peptide array binding signal intensity
B1 | 0.5
B2 | 5.5

Biological target: CaLsb4
Assay: as above
Summary of the method: as §1

Binder | SPOT peptide array binding signal intensity
B1 | 283
B2 | 5320

Biological target: CaMyo5
Assay: as above
Summary of the method: as §1

Binder | SPOT peptide array binding signal intensity
B1 | 88
B2 | 36.8

Biological target: CaNbp2
Assay: as above
Summary of the method: as §1

Binder | SPOT peptide array binding signal intensity
B1 | 653
B2 | 21

Biological target: CaRvs167
Assay: as above
Summary of the method: as §1

Binder | SPOT peptide array binding signal intensity
B1 | 28.8
B2 | 2460

Biological target: CaRvs167-3
Assay: as above
Summary of the method: as §1

Binder | SPOT peptide array binding signal intensity
B1 | 1
B2 | ≤ 0

Biological target: CaSho1
Assay: as above
Summary of the method: as §1

Binder | SPOT peptide array binding signal intensity
B1 | 100
B2 | 5.5

Biological target: CaSla1-D1-D2
Assay: as above
Summary of the method: as §1

Binder | SPOT peptide array binding signal intensity
B1 | 198
B2 | 185

Biological target: CaSla1-D3
Assay: as above
Summary of the method: as §1

Binder | SPOT peptide array binding signal intensity
B1 | 225
B2 | 23.8

Biological target: ScAbp1
Assay: as above
Summary of the method: as §1

Binder | SPOT peptide array binding signal intensity
B1 | 2.5
B2 | ≤ 0

Biological target: ScBbc1
Assay: as above
Summary of the method: as §1

Binder | SPOT peptide array binding signal intensity
B1 | 49.5
B2 | 1

Biological target: ScBem1-D1
Assay: as above
Summary of the method: as §1

Binder | SPOT peptide array binding signal intensity
B1 | 8.5
B2 | ≤ 0

Biological target: ScBzz1-D1
Assay: as above
Summary of the method: as §1

Binder | SPOT peptide array binding signal intensity
B1 | 3
B2 | 3

Biological target: ScBzz1-D2
Assay: as above
Summary of the method: as §1

Binder | SPOT peptide array binding signal intensity
B1 | 26
B2 | ≤ 0

Biological target: ScCyk3
Assay: as above
Summary of the method: as §1

Binder | SPOT peptide array binding signal intensity
B1 | ≤ 0
B2 | 2

Biological target: ScFus1
Assay: as above
Summary of the method: as §1

Binder | SPOT peptide array binding signal intensity
B1 | 39
B2 | ≤ 0

Biological target: ScHof1
Assay: as above
Summary of the method: as §1

Binder | SPOT peptide array binding signal intensity
B1 | ≤ 0
B2 | 8

Biological target: ScHse1
Assay: as above
Summary of the method: as §1

Binder | SPOT peptide array binding signal intensity
B1 | 72
B2 | ≤ 0

Biological target: ScLsb1
Assay: as above
Summary of the method: as §1

Binder | SPOT peptide array binding signal intensity
B1 | 5.5
B2 | 1070

Biological target: ScLsb2
Assay: as above
Summary of the method: as §1

Binder | SPOT peptide array binding signal intensity
B1 | 5
B2 | 65.5

Biological target: ScLsb3
Assay: as above
Summary of the method: as §1

Binder | SPOT peptide array binding signal intensity
B1 | 300
B2 | 6040

Biological target: ScLsb4
Assay: as above
Summary of the method: as §1

Binder | SPOT peptide array binding signal intensity
B1 | 35
B2 | 6540

Biological target: ScMyo3
Assay: as above
Summary of the method: as §1

Binder | SPOT peptide array binding signal intensity
B1 | 196
B2 | 538

Biological target: ScMyo5
Assay: as above
Summary of the method: as §1

Binder | SPOT peptide array binding signal intensity
B1 | 72.5
B2 | 80

Biological target: ScNbp2
Assay: as above
Summary of the method: as §1

Binder | SPOT peptide array binding signal intensity
B1 | 2290
B2 | ≤ 0

Biological target: ScPex13
Assay: as above
Summary of the method: as §1

Binder | SPOT peptide array binding signal intensity
B1 | 339
B2 | 1680

Biological target: ScRvs167
Assay: as above
Summary of the method: as §1

Binder | SPOT peptide array binding signal intensity
B1 | 39.7
B2 | 2570

Biological target: ScSho1
Assay: as above
Summary of the method: as §1

Binder | SPOT peptide array binding signal intensity
B1 | 171
B2 | 1.5

Biological target: ScSla1-D1-D2
Assay: as above
Summary of the method: as §1

Binder | SPOT peptide array binding signal intensity
B1 | 736
B2 | 268

Biological target: ScSla1-D3
Assay: as above
Summary of the method: as §1

Binder | SPOT peptide array binding signal intensity
B1 | 540
B2 | 51.5

Biological target: SpAbp1-D1
Assay: as above
Summary of the method: as §1

Binder | SPOT peptide array binding signal intensity
B1 | ≤ 0
B2 | 3

Biological target: SpBbc1
Assay: as above
Summary of the method: as §1

Binder | SPOT peptide array binding signal intensity
B1 | 5
B2 | ≤ 0

Biological target: SpBzz1-D1
Assay: as above
Summary of the method: as §1

Binder | SPOT peptide array binding signal intensity
B1 | 116
B2 | 176

Biological target: SpBzz1-D2
Assay: as above
Summary of the method: as §1

Binder | SPOT peptide array binding signal intensity
B2 | 1

Biological target: SpCyk3
Assay: as above
Summary of the method: as §1

Binder | SPOT peptide array binding signal intensity
B2 | 4.5

Biological target: SpHof1
Assay: as above
Summary of the method: as §1

Binder | SPOT peptide array binding signal intensity
B2 | 12.5

Biological target: SpHof1-2
Assay: as above
Summary of the method: as §1

Binder | SPOT peptide array binding signal intensity
B2 | 19

Biological target: SpHof1-3
Assay: as above
Summary of the method: as §1

Binder | SPOT peptide array binding signal intensity
B2 | 18.8

Biological target: SpHse1
Assay: as above
Summary of the method: as §1

Binder | SPOT peptide array binding signal intensity
B2 | 31.5

Biological target: SpLsb1
Assay: as above
Summary of the method: as §1

Binder | SPOT peptide array binding signal intensity
B2 | 1190

Biological target: SpLsb4
Assay: as above
Summary of the method: as §1

Binder | SPOT peptide array binding signal intensity
B2 | 6300

Biological target: SpMyo1
Assay: as above
Summary of the method: as §1

Binder | SPOT peptide array binding signal intensity
B2 | 156

Biological target: SpNbp2
Assay: as above
Summary of the method: as §1

Binder | SPOT peptide array binding signal intensity
B2 | ≤ 0

Biological target: SpPex13
Assay: as above
Summary of the method: as §1

Binder | SPOT peptide array binding signal intensity
B2 | 84.5

Biological target: SpRvs167
Assay: as above
Summary of the method: as §1

Binder | SPOT peptide array binding signal intensity
B2 | 2660

Biological target: SpSla1-D1-D2
Assay: as above
Summary of the method: as §1

Binder | SPOT peptide array binding signal intensity
B2 | 3

Biological target: SpSla1-D3
Assay: as above
Summary of the method: as §1

Binder | SPOT peptide array binding signal intensity
B2 | 4.5
